Source: PubChem BioAssay (NCI)
This is part of a sample that, as a whole, favours compounds with a hit. Of some 79,000 tested, about 15% had one in any assay. Calls of active or inactive are those of the source. Cut-off read from the data, not from the text of the source: active = growth inhibition above about 70%; inactive = the rest.

How the values were obtained:
[1] = NCI Yeast Anticancer Drug Screen. Data for the rad50 strain (AID 155);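 note: 0% = growth of vehicle-only cultures of the same strain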; settings: S. cerevisiae rad50 strain growth inhibition; at 50.0 µM; active compounds read high
In short: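 Compounds were tested on a yeast strain with an engineered DNA damage repair alteration; the reported value is growth inhibition normalised to vehicle treatment.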

[2] = NCI Yeast Anticancer Drug Screen. Data for the mec2-1 strain (AID 157); settings: S. cerevisiae mec2-1 strain, at 50.0 µM, active compounds read high
In short: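 Using mec2-1 yeast: add compound, measure growth, express inhibition versus vehicle-treated cultures.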

[3] = NCI Yeast Anticancer Drug Screen. Data for the sgs1 mgt1 strain (AID 161);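 note: 0% = growth of cultures given vehicle only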; settings: S. cerevisiae sgs1 mgt1 strain, at 50.0 µM, active compounds read high
In short: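 Growth of a repair-deficient yeast mutant was monitored after compound treatment and expressed as inhibition relative to vehicle-treated cultures.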

[4] = NCI Yeast Anticancer Drug Screen. Data for the cln2 rad14 strain (AID 165);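 note: 0% = growth equal to vehicle treated cultures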; settings: S. cerevisiae cln2 rad14 strain, at 50.0 µM, active compounds read high
In short: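 Yeast strain cln2 rad14, bearing defects in cell cycle control and DNA repair, serves as the test system; values reflect growth inhibition compared with vehicle.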

[5] = NCI Yeast Anticancer Drug Screen. Data for the bub3 strain (AID 167); settings: S. cerevisiae bub3 mutant strain, at 50.0 µM, active compounds read high
In short: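 Growth of a checkpoint-deficient yeast mutant is measured after compound exposure. Values represent inhibition relative to vehicle.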

[6] = NCI Yeast Anticancer Drug Screen. Data for the mlh1 rad18 strain (AID 175); settings: S. cerevisiae mlh1 rad18 strain growth inhibition; at 50.0 µM; active compounds read high
In short: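 Steps: expose repair-defective yeast to compound; measure growth; express inhibition against vehicle-treated controls.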

Measured: growth inhibition

Nc1ccc(S(=O)(=O)CCO)cc1
inactive: [1] 1.1% | [2] -7.5% | [3] 4.65% | [4] 4.45% | [5] -5.6% | [6] 3.6%

COc1cc(OC)c(C(C)=O)c(O)c1OC
inactive: [1] 2.75% | [2] 1.05% | [3] 10.9% | [4] 10.6% | [5] 11.1% | [6] 15.2%

O=C1Nc2cc(Cl)ccc2N=CC1NC(=O)C(c1ccccc1)c1ccccc1Cl (configuration not stated)
inactive: [1] -33.1% | [2] -11.6% | [3] -6.15% | [4] -15.9% | [5] -6.8% | [6] -17.8%

COc1ccc(NC(=O)C(=O)C(C(=O)c2ccccc2)C2OC(=O)c3ccccc32)c([N+](=O)[O-])c1 (configuration not stated)
inactive: [1] 8.85% | [2] 5.6% | [3] -23.2% | [4] 26.1% | [5] 28.4% | [6] 8.1%

CCCCCCCCCCCCNC(=S)N/N=C/c1ccc(OC)cc1
inactive: [1] -19.1% | [2] -10.5% | [3] -16.8% | [4] 13.3% | [5] -8.4% | [6] -28.2%

O=C(Cc1cccc2c(=O)cc(-c3ccccc3)oc12)OCCN1CCOCC1
inactive: [1] 18.9% | [2] 31.4% | [3] 0.95% | [4] 7.4% | [5] 26.9% | [6] 29.4%

COC12CC3C4CCC5CC(O)CCC5(C)C4CCC3(C)C1C(C)C1(CCC(C)CO1)O2 (configuration not stated)
inactive: [1] 33.6% | [2] 8.7% | [3] 13.1% | [4] 19.8% | [5] 1.05% | [6] -0.4%

Cc1csc2[nH]c(=O)[nH]c(=O)c12
inactive: [1] 5.5% | [2] 6.05% | [3] -1.4% | [4] -28.1% | [5] -15.2% | [6] 4.5%

CC(O)C(=O)N1CCOCC1 (configuration not stated)
inactive: [1] 3.5% | [2] -3.65% | [3] -0.7% | [4] -24.9% | [5] 4.25% | [6] -23.3%

O=C(Nc1ccccc1Cl)OCCOc1ccccc1
inactive: [1] -3.7% | [2] 10.1% | [3] 11.3% | [4] -19.1% | [5] 17.2% | [6] 14.7%

COc1ccc(F)cc1N
inactive: [1] 2% | [2] -17.8% | [3] 5.15% | [4] -7.35% | [5] 11.8% | [6] -18.7%

CCOC(=O)NC(=O)c1cn(CCCOC(=O)CCCCCCCCCCC(=O)OCCCn2cc(C(=O)NC(=O)OCC)c(=O)n(C)c2=O)c(=O)n(C)c1=O
inactive: [1] -22.3% | [2] 8.3% | [3] -24.6% | [4] 15.3% | [5] -2.35% | [6] -19.4%

COc1ccc(Cl)c(C(=O)O)c1
inactive: [1] 19.1% | [2] 6.9% | [3] 4.1% | [4] 21.4% | [5] 6.85% | [6] 28.4%

O=C1c2cc([N+](=O)[O-])ccc2-c2c(Cl)cc(NC(=O)C(F)(F)F)cc21
inactive: [1] -0.5% | [2] -11.3% | [3] 1.65% | [4] -40% | [5] 6.9% | [6] -2.55%

CC(=O)/C(=C/n1ccc(=O)[nH]c1=S)C(=O)Nc1ccc([N+](=O)[O-])cc1
inactive: [1] -18.3% | [2] -18.8% | [3] -38.2% | [4] -20.4% | [5] -2.85% | [6] -10.9%

C/C(=N/O)c1cccc([N+](=O)[O-])c1
inactive: [1] -10.7% | [2] 15.5% | [3] -4.95% | [4] -14.3% | [5] -3.6% | [6] -7.15%

Cc1nn(C(=O)c2ccc(Cl)cc2)c2c1C(c1ccccc1O)SC(N)=N2 (configuration not stated)
inactive: [1] -29.9% | [2] -47.1% | [3] -30.1% | [4] -1.45% | [5] -11.5% | [6] -25.1%

CCOC(=O)CCC1(C)OCC(O)CO1 (configuration not stated) (tested in a mixture with another compound)
inactive: [1] -11.1% | [2] -5.25% | [3] -5.6% | [4] -2.85% | [5] -16.6% | [6] -25.8%

COC(=O)[C@@]12OC[C@]34[C@H]([C@@H](O)[C@@H]1O)[C@@]1(C)CC(=O)C(O)=C(C)[C@@H]1C[C@H]3OC(=O)[C@H](OC(=O)/C=C(\C)C(C)CO)[C@@H]24 (some centres not stated)
inactive: [1] -0.7% | [2] -16.7% | [3] -13.3% | [4] -1.7% | [5] -18.9% | [6] -28.8%

N#CC(=O)Nc1cccc(Cl)c1
inactive: [1] -13.1% | [2] -8.05% | [3] -16.4% | [4] -19.7% | [5] -3.05% | [6] -0.15%

CCOC(=O)CCc1c(C)c2c(OC(C)=O)cc(OC(C)=O)cc2oc1=O
inactive: [1] 31.6% | [2] 0.9% | [3] 17.4% | [4] 13.4% | [5] -1.05% | [6] 2.4%

CC(=O)Nc1cc(Cl)ccc1C
inactive: [1] 39.7% | [2] 29.9% | [3] 26.3% | [4] 16.1% | [5] 5.95% | [6] 24.1%

CN(C)CCCNC(=O)CCNC(=O)c1cc(NC(=O)c2cc(NC(=O)c3cc(NC(=O)c4nccn4C)cn3C)cn2C)cn1C
inactive: [1] 24.4% | [2] -23.4% | [3] -17.2% | [4] 12.4% | [5] -5.15% | [6] 7.15%

Cc1ccc(NC(=O)c2cccc(C(=O)Nc3ccc(C)c(Cl)c3)c2)cc1Cl
inactive: [1] -28.1% | [2] -16.6% | [3] -11.2% | [4] -35% | [5] -5.55% | [6] 8.6%

O=C(c1ccccc1)C(O)(c1ccccc1)C1CCCC/C1=N\N(c1ccccc1)c1ccccc1 (configuration not stated)
inactive: [1] 37% | [2] 31.4% | [3] 29.9% | [4] 32.7% | [5] -20.4% | [6] 37.3%

c1coc(CNc2ncnc3nccnc23)c1
inactive: [1] -16.9% | [2] -4.35% | [3] -15.6% | [4] -20.2% | [5] -32.5% | [6] -4.45%

Nc1ccccc1OCCOCCOc1ccccc1N
inactive: [1] -31.9% | [2] -2.65% | [3] -8.45% | [4] 45.4% | [5] 14.9% | [6] -10.5%

CCOC(=O)Nc1ccccc1
inactive: [1] -1.65% | [2] 12.3% | [3] 1.55% | [4] -4.15% | [5] -6.8% | [6] 22.7%

CC1NC(=O)CC(c2ccccc2)N(N=O)C1c1ccccc1 (configuration not stated)
inactive: [1] -53.5% | [2] -3.3% | [3] -4.1% | [4] -7% | [5] -9.05% | [6] 8.65%

COc1ccc2c(c1)C(=O)C1(C2)[C@H](c2ccccc2)C2C(=O)c3cc(OC)ccc3C2[C@H]1c1ccccc1 (some centres not stated)
inactive: [1] -20.4% | [2] -3% | [3] 11.9% | [4] -5.2% | [5] 21.1% | [6] 9.3%

COc1ccc2c(c1CCl)C(=O)OC2
inactive: [1] 13.6% | [2] -9.1% | [3] -2.05% | [4] -20.6% | [5] 12.2% | [6] -1.05%

CCC(C)OC(=O)/C=C/c1ccccc1 (configuration not stated)
inactive: [1] 1.35% | [2] 3.15% | [3] -1.8% | [4] -0.25% | [5] -10.2% | [6] -10.6%

O=Cc1ccc2ccccc2c1
inactive: [1] 33.5% | [2] -12% | [3] -7.45% | [4] -57.5% | [5] 16.8% | [6] 30.8%

O=Cc1cc(Cl)cc(Cl)c1
inactive: [1] 5% | [2] -18.1% | [3] 0.85% | [4] 8.7% | [5] 8.95% | [6] 6.55%

O=C(Nc1cccc2ccccc12)c1ccccc1F
inactive: [1] -1.35% | [2] 16.8% | [3] 14.9% | [4] -2.15% | [5] 21.1% | [6] 11.8%

C[N+]1=C2[B-](C(C)(C)C)=[N+](C(C)(C)C)[B-]2(C(C)(C)C)[N+](C)=C2[B-](C(C)(C)C)=[N+](C(C)(C)C)[B-]21C(C)(C)C (configuration not stated)
inactive: [1] 2.65% | [2] 0% | [3] 9.35% | [4] -8.35% | [5] -4.1% | [6] -9.85%

Cc1ccc(Sc2cccc3c2C(=O)c2c(Sc4ccc(C)cc4)cccc2C3(Br)c2ccccc2)cc1
inactive: [1] 13.9% | [2] -8.95% | [3] -2.95% | [4] -27.2% | [5] -0.15% | [6] 0.1%
